# Assay results as given in paper PMC5540273 (PLoS ONE, 2017).
# Test system: PDPK1
# Settings: concentration: 1 μM, replicates: in singlicate; n = 1
# 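Further: KINOMEscan kinase panel screen.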
row,Structure (SMILES),%Inh [%]
1,COc1ccc(Nc2nccc(N3CCC(NS(=O)(=O)c4ccc(NC(C)=O)cc4)C3)n2)cc1 (stereo not drawn) [GSK1379729],9
2,CCn1c(-c2nonc2N)nc2ccccc21 [SB-693162/GW549034],0
3,COc1cccc(-n2cnc3c(N)ncnc32)c1 [SKF-97416],0
4,O=C(Nc1n[nH]c2nc(-c3ccccc3)c(Cl)cc12)C1CC1 [SB-734909],0
5,Cc1nnc(-c2ccc3ncn(-c4ccc(S(C)=O)cc4)c3c2)o1 (stereo not drawn),0
6,CCC(=O)c1c(-c2ccccc2)c2cc(Cl)ccc2c(=O)n1Cc1cc(S(C)(=O)=O)n(CC(F)F)n1,0
7,Cc1ccc(-c2ccc3c(ccc4sc5c(c43)NC[C@@H](C)N=C5N(C)C)n2)cn1,0
8,Cc1nnc(-c2ccc(C)c(-c3ccc(C(=O)O)cc3)c2)o1 [GW608005],4
9,Fc1cccc(CSc2nnc(-c3ccc4c(c3)CCO4)o2)c1,0
10,O=C(NCCNc1ccnc(Nc2ccc(F)cc2)n1)Nc1ccc2c(c1)OCO2 [GSK1379882],0
11,COc1cc2nccc(Nc3cccc(Oc4ccccc4)c3)c2cc1OC.Cl [GW284543],0
12,COc1ccc(-n2cnc3c(N)ncnc32)cc1 [SKF-97236],12
13,CCCNC(=O)Nc1ccc(Oc2ncnc3ccn(C)c23)cc1,0
14,COc1ccc(-c2cc3c(C)nc(N)nc3n([C@H]3CC[C@H](O)CC3)c2=O)cn1,0
15,COc1cc2ncn(-c3cc(OCCCc4ccccc4)c(C(N)=O)s3)c2cc1OC [GSK205189],11
16,CCc1ccc(-c2ccc3c(c2)-c2nn(C)cc2S(=O)(=O)N3C)cc1,23
17,Nc1n[nH]c2ncc(-c3ccccc3)cc12 [SB-517081],0
18,COc1ccc(CNC(=O)NC2CCN(c3ccnc(Nc4ccc(F)cc4)n3)C2)cc1 (stereo not drawn) [GSK1379706],0

row,Structure (SMILES),%Inh [%]
1,Cc1nn2c(=O)cc(N3CCOCC3)nc2n1Cc1cccc(Cl)c1Cl [GSK2342769],0
2,Cn1c(=O)c(F)c(Nc2ccc(I)cc2F)c2c(=O)n(OC[C@H](O)CO)cnc21,21
3,COC(=O)c1c(-c2ccccc2)c2cc(C)ccc2c(=O)n1Cc1ccccc1,0
4,Nc1ncnc2c1ncn2-c1ccc(Cl)cc1 [AH2635],0
5,COc1cccc(C2=C(N(C)c3ccccc3)C(=O)NC2=O)c1 [SB-334865],0
6,COc1cc(Nc2nccc(N3CCC(NC(=O)C4COc5ccccc5O4)C3)n2)cc(OC)c1OC (stereo not drawn) [GSK1379761],2
7,COC(=O)c1c(-c2ccccc2)c2cc(Br)ccc2c(=O)n1Cc1ccc(NC(=O)CCC(=O)O)cc1,0
8,Nc1ncnc2c1ncn2-c1cccc2ccccc12 [SKF-97184],0
9,COc1ccc(-c2cc3c(C)nc(N)nc3n([C@H]3CC[C@H](OCCO)CC3)c2=O)cn1,0
10,CCC(=O)c1c(-c2ccccc2)c2cc(Cl)ccc2c(=O)n1Cc1cc(S(C)(=O)=O)n(CC(N)=O)n1,31
11,Nc1nc(N)c2nc(-c3ccccc3)[nH]c2n1 [SKF-12778],14
12,FC(F)(F)c1ccc(-c2ncn(CCCN3CCOCC3)c2-c2ccncc2)cc1 [SB-217780],0
13,COc1cc(OC)cc(-c2cc3cnc(N)nc3nc2NC(=O)NC(C)(C)C)c1,0
14,O=C(Nc1ccc2c(c1)OCO2)NC1CCN(c2ccnc(NCc3ccc(F)cc3)n2)CC1 [GSK1379859],0
15,O=C(NCc1cccs1)c1cc(C(=O)c2c(Cl)cccc2Cl)c[nH]1 [GW823670],0
16,COc1cc2nccc(Nc3ccc(OCc4ccc(NC(C)=O)cc4)cc3)c2cc1OC.Cl [GW440135],22
17,COc1cc2ncn(-c3cc(OCc4ccncc4Br)c(C(N)=O)s3)c2cc1OC [GW854278],0
18,CCn1c(-c2ccoc2)nc2cnccc21 [SB-733887],0
